Where a name gives a salt, the structure may show the parent alone. Read-outs that look alike come from different tables or passages of the source. Among all 5,300 compounds or so, about 130 (2.5%) showed an effect of 50% or more. The entries come from a sample that favours strong results as a whole. Peptide text beside a SMILES is read from it. * marks the point of attachment. PhAc = O=C(Cc1ccccc1)*
Tested on: M. mycetomatis strain mm55
Settings: primary screen, metabolic activity vs growth control, 96 h, 2 µM, inhibitor
[1] = Madurella mycetomatis metabolic activity at 2µM (%)

Structure (SMILES) | % viability [%] | % viability [1] [%]
N#Cc1cnc2c(Cl)cc(NCc3cn(CCN4CCCCCC4)nn3)cc2c1Nc1ccc(F)c(Cl)c1 [ONC0000779, cot inhibitor1] | 49.03 | –
CC(C)=CCC/C(C)=C/CC/C(C)=C/C=C/C(C)=C/C(=O)O [ONC0000885, peretinoin] | 65.8 | –
CCOC(=O)CNC(=O)[C@@H]1CCCN1C(=O)Cc1ccccc1 [ONC0001144, omberacetam] (PhAc-Pro-Gly-OEt) | 45.25 | –
C[C@H](N[C@@H](CCc1ccccc1)C(=O)O)C(=O)N1CCC[C@H]1C(=O)O [ONC0003897, enalaprilat] | 70.49 | –
CC(NC(=O)CCc1nc(=O)c2ccccc2[nH]1)c1ccccc1 (stereo not shown) [ONC0005174, me0328] | 117.9 | –
CC1(C)[C@@H](OC(=O)CCC(=O)O)CC[C@]2(C)[C@H]3C(=O)C=C4[C@@H]5C[C@@](C)(C(=O)O)CC[C@]5(C)CC[C@@]4(C)[C@]3(C)CC[C@@H]12 [ONC0000604, carbenoxolone sodium] | 49.18 | –
CC(C)N1CCN(c2ccc(OC[C@@H]3CO[C@@](Cn4cncn4)(c4ccc(Cl)cc4Cl)O3)cc2)CC1 [ONC0002390, terconazole] | 66.82 | –
CC(=O)O[C@@H]1CC[C@@]2(C)[C@@H](CC[C@]3(C)[C@@H]2C(=O)C=C2[C@@H]4[C@@H](C)[C@H](C)CC[C@]4(C)CC[C@]23C)[C@@]1(C)C(=O)O [ONC0002083, akba] | 67.6 | –
O=C(CCCN1CCC(n2c(O)nc3ccccc32)CC1)c1ccc(F)cc1 [ONC0002014, benperidol] | 79.93 | –
Nc1ncnc2c1ncn2[C@@H]1O[C@H](CO)C[C@H]1O [ONC0003004, cordycepin] | 108 | –
CCC(C)n1ncn(-c2ccc(N3CCN(c4ccc(OCC5COC(Cn6cncn6)(c6ccc(Cl)cc6Cl)O5)cc4)CC3)cc2)c1=O (stereo not shown) [Itraconazole hydrochloride] | 4.9 | –
O=c1[nH]c(=O)c2[nH]c(=O)[nH]c2[nH]1 [ONC0003522, uricacid] | 130.7 | –
CCCCC(CC)CNC(=N)NC(=N)NCCCCCCNC(=N)NC(=N)NCC(CC)CCCC (stereo not shown) [Alexidine dihydrochloride] | 2.643 | –
N#Cc1cnc2cnc(NCc3cccnc3)cc2c1Nc1ccc(F)c(Cl)c1 [ONC0001337, tcs7006] | 78.74 | –
N[C@@H]1C[C@H]1c1ccccc1 (racemic) [ONC0000562, tranylcypromine sulfate] | 104.4 | –
CC(=O)N(O)[C@@H]1c2cc(C#N)ccc2OC(C)(C)[C@H]1O [ONC0004430, y26763] | 123.9 | –
CN[C@@H](C)C(=O)N[C@H]1CCCC[C@H]2CCC(C(=O)N[C@@H](c3ccccc3)c3cn(CCCCc4ccc(CCCCn5cc([C@@H](NC(=O)[C@@H]6CC[C@@H]7CCCC[C@H](NC(=O)[C@H](C)NC)C(=O)N76)c6ccccc6)nn5)cc4)nn3)N2C1=O (stereo partly shown) [ONC0003931, sm164] | 63.69 | –
CC(C)c1ccc2c(c1)CC[C@H]1[C@](C)(CN)CCC[C@]21C [ONC0000210, lylamine] | 63.87 | –
COc1ccccc1N1CCN(CCN2C(=O)CC3(CCCC3)CC2=O)CC1 [ONC0002563, bmy7378] | 52.22 | –
CCCCCCCCCCCCOS(=O)(=O)O [ONC0004120, dodecylsulfate] | – | 112

Structure (SMILES) | % viability [%] | % viability [1] [%]
C[C@@H]1O[C@@]2(CS1)CN1CCC2CC1.C[C@H]1O[C@]2(CS1)CN1CCC2CC1.Cl [ONC0002680, cevimeline] | 67.14 | –
CC1(C)[C@@H](O)CC[C@]2(C)[C@H]3C(=O)C=C4[C@@H]5C[C@@](C)(C(=O)O)CC[C@]5(C)CC[C@@]4(C)[C@]3(C)CC[C@@H]12 [ONC0003205, enoxolone] | 101.1 | –
Cc1cccc(OCC(O)CNC(C)(C)C)c1C (stereo not shown) [ONC0002362, xibenolol] | 46.41 | –
COc1ccc(C2Sc3ccccc3N(CCN(C)C)C(=O)C2OC(C)=O)cc1 (stereo not shown) [ONC0005348, diltiazem hydrochloride] | 61.39 | –
N[C@@H]1CON=C1O [ONC0000314, cycloserine d] | 88.4 | –
O=P(O)(O)C(O)(Cc1cnc2ccccn12)P(=O)(O)O [ONC0000278, minodronic acid hydrate] | 88.21 | –
O=c1[nH]cnc2c1ncn2[C@H]1CC[C@@H](CO)O1 [ONC0004781, didanosine videx] | 107 | –
CC[C@@H]([C@H](C)O)n1ncn(-c2ccc(N3CCN(c4ccc(OC[C@@H]5CO[C@@](Cn6cncn6)(c6ccc(F)cc6F)C5)cc4)CC3)cc2)c1=O [Posaconazole] | 0.7626 | –
CCOC(=O)[C@H](CCc1ccccc1)N[C@@H](C)C(=O)N1CCC[C@H]1C(=O)O [ONC0000561, enalapril maleate] | 109.8 | –
CC1(C)Oc2ccc(C#N)cc2[C@@H](OC2=CC(=O)CC2)[C@@H]1O [ONC0003452, pco 400] | 40.31 | –
COc1cc(N2CCN(C(C)=O)CC2)ccc1Nc1ncc(Cl)c(Nc2ccc(N3CCN(C(C)=O)CC3)cc2OC)n1 [ONC0003574, krca0008] | 122 | –
CCCN(CCC)CCc1ccc(OC)c(OCCc2ccccc2)c1 [ONC0000866, ne100] | 62.29 | –
CC1C[C@H]2[C@@H]3CCC4=CC(=O)C=C[C@]4(C)[C@@]3(Cl)[C@@H](O)C[C@]2(C)[C@@]1(O)C(=O)CO (stereo partly shown) [ONC0000301, beclomethasone] | 73.26 | –
CC1(C)Oc2ccc(C#N)cc2[C@@H](N2CCCC2=O)[C@@H]1O.CC1(C)Oc2ccc(C#N)cc2[C@H](N2CCCC2=O)[C@H]1O [ONC0001708, levcromakalim] | 57.98 | –
CCCC[P+](CCCC)(CCCC)Cc1ccc(NC(=O)[C@H](Cc2ccc3ccccc3c2)N=C(NC2CCCCC2)NC2CCCCC2)cc1 [ONC0000223, win64338] | 62.1 | –
O=C1OC2(c3cc(I)c(O)c(I)c3Oc3c2cc(I)c(O)c3I)c2c(Cl)c(Cl)c(Cl)c(Cl)c21 [ONC0002983, rosebengallactone] | – | 60.55
CCC(=O)O[C@@H](OP(=O)(CCCCc1ccccc1)CC(=O)N1C[C@H](C2CCCCC2)C[C@H]1C(=O)O)C(C)C (stereo partly shown) [ONC0005007, fosinopril sodium monopril] | 152.1 | –
COC(=O)c1cc(OC)c2c(c1-c1c(CO)cc(OC)c3c1OCO3)OCO2 [ONC0002187, bicyclol] | 70.1 | –
CCCCCCCCCCC(CO)CCCCCCCC (stereo not shown) [ONC0003687, 2octyldodecan1ol] | 64.53 | –
NC(CC(F)C(=O)O)C(=O)O (stereo not shown) [ONC0003677, 4fluorodlglutamic acid] | 63.49 | –

Structure (SMILES) | % viability [%] | % viability [1] [%]
CC(C)(C)NC[C@@H](O)COc1cccc2c1CCCC2=O [ONC0002849, levobunolol] | 116.9 | –
CCN1CCC(n2cc(CNc3cc(Cl)c4ncc(C#N)c(Nc5ccc(F)c(Cl)c5)c4c3)nn2)CC1 [ONC0002075, cot inhibitor2] | 82.04 | –
N=C(N)N=Nc1ccc(NNC(=N)S)cc1 [ONC0002980, ambazone] | 75.31 | –
COc1ccccc1CC(=N)N1C[C@@H]2C(=O)CCC(c3ccccc3)(c3ccccc3)[C@@H]2C1 [ONC0001413, rp67580] | 48.12 | –
CCN(CC)S(=O)(=O)c1ccc(C(=O)O)cc1 [ONC0004305, etebenecid] | 97.53 | –
CC(=O)OCC(=O)[C@@]12OC(C)(C)O[C@@H]1CC1C3C[C@H](F)C4=CC(=O)C=C[C@]4(C)[C@@]3(F)[C@@H](O)C[C@@]12C (stereo partly shown) [ONC0000518, fluocinonide] | 69.32 | –
CCN(CC)CCN1C(=O)C(=Cc2ccc(OC)cc2)Nc2ccccc21 [ONC0005609, caroverine] | 42.25 | –
CC(C)(C)NC[C@H](O)COc1cccc2c1CCCC2=O [ONC0002946, levobunolol] | 70.13 | –
CSc1ccccc1Nc1nc(N2CCNCC2)nc2c(NCC3CC3)ncnc12.Cl [ONC0001097, khkin1 hydrochloride] | 76.94 | –
COC(=O)c1cc(OC)c2c(c1-c1c(C(=O)OC)cc(OC)c3c1OCO3)OCO2 [ONC0003333, bifendate] | 41.54 | –
COc1ccc(CCO[C@@H]2CCCC[C@H]2N2CC[C@@H](O)C2)cc1OC [ONC0001796, vernakalant hydrochloride] | 98.02 | –
CCCCCCCCCCCCCCCC(=O)OC1C(SC)OC(C(NC(=O)C2CC(CCC)CN2C)C(C)Cl)C(O)C1O (stereo not shown) [ONC0004643, clindamycin palmitate hcl] | 84.71 | –
O=C(O)c1ccc(OCCn2ccnc2)cc1 [ONC0003331, dazoxiben] | 112.5 | –
CC(=O)N1CCN(c2ccc(OCC3COC(Cn4ccnc4)(c4ccc(Cl)cc4Cl)O3)cc2)CC1 (stereo not shown) [Ketoconazole] | 1.788 | –
COC(=O)c1ccccc1O [ONC0003750, methylsalicylate] | 102.4 | –
C=CC(=O)[O-].[Na+] [ONC0002646, sodium acrylate] | 77.54 | –
Nc1ncnc2c1ncn2[C@H]1CC[C@@H](CO)O1 [ONC0003689, 23dideoxyadenosine] | 49.81 | –
CCN(CC)CCNC(=O)COc1ccc(OC)cc1 [ONC0000676, mefexamide hydrochloride] | 93.51 | –

Source: PMC12670160, “A drug-repurposing screen of FDA- and EMA-approved drugs identifies two NF-κB inhibitors active against eumycetoma” (Journal of Antimicrobial Chemotherapy, 2025)
